Consider 16 molecules from PubChem BioAssay AID652175 (National Center for Advancing Translational Sciences (NCATS), 2013).

Structures are written as SMILES. Results filed as inconclusive are left out. Entries that show only a call come without a potency. Calls of active or inactive are those of the source. Calls come from the whole dose curve; as a rule, active = well fitted inhibition curve with a large enough effect; inconclusive = small, poorly fitted or top-dose-only effect; inactive = no such curve, though single readings can be large or run the other way.

The assay can be described thus: qHTS Assay for Lipid Storage Modulators: S3 Assay against Probe and Analogs. The conditions noted are these: Drosophila S3 cells, BODIPY lipid droplet fluorescence, 18-24 h, oleic acid added to induce droplets; series mostly up to 46.1 µM. The method in brief: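 Lipid droplet accumulation by BODIPY 493/503 intensity over Cell Tracker Red cell signal, on an Acumen laser cytometer, in embryonic Drosophila S3 cells. Oleic acid added with compounds; 18-24 h, 25 °C. Triacsin C, 20 uM, defines 100% inhibition.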
Take `CCOc1ccc(CCNC(=O)c2ccc3ccccc3n2)cc1OCC`: the Potency result is “inactive”.

`O=C(N[C@H]1CCCc2c1cnn2-c1ccc(F)cc1F)c1ccccn1`: the Potency result was “inactive”.

Consider `CCOC(=O)C1CCN(C(=O)C(C)(C)NC(=O)Nc2cccc(C(=O)OC)c2)CC1`, for which the Potency result was “inactive”.

In the case of `O=C(NC1CCCc2c1cnn2-c1ccc(F)cc1F)c1ccc(C2(C(F)(F)F)N=N2)cc1` (stereo unspecified), the Potency was 7430 nM (active).

`CCOc1ccc(CCNC(=O)c2ccc3[nH]ccc3c2)cc1OCC`: the Potency entry is “inactive”.

Take `CCOC(=O)C1CCN(C(=O)C(C)(C)NC(=O)Nc2ccc(OC)c(Cl)c2)CC1`: the Potency entry was “inactive”.

As to `CCOc1ccc(CCNC(=O)c2cc3ccccc3n2Cc2ccc(Cl)c(F)c2)cc1OCC`, the Potency was 5.9 nM (active).

For `CCOc1cc2c(cc1OCC)CN(C(=O)c1cc3sccc3n1Cc1ccccc1)CC2`, the Potency is 1320 nM (active).

In the case of `CCOc1ccc(CCNC(=O)c2cc3sccc3n2C(C)C)cc1OCC`, the Potency is 187 nM (active).

Turning to `COc1ccc(-n2ncc3c2CCCC3NC(=O)c2ccccn2)cc1` (stereo unspecified), the Potency was 1.3 nM (active).

For `CCOC(=O)C1CCN(C(=O)C(C)(C)NC(=O)Nc2ccc([N+](=O)[O-])cc2)CC1`, the Potency entry is “inactive”.

Consider `CCOc1ccc(CCNC(=O)c2cc3sccc3n2Cc2ccncc2)cc1OCC`, for which the Potency was 132 nM (active).

Regarding `CCOc1ccc(CCNC(C)=O)cc1OCC`, the Potency entry was “inactive”.

In the case of `O=C(NC1CCCc2c1cnn2-c1cccc(O)c1)c1ccccn1` (stereo unspecified), the Potency was 41.8 nM (active).

For `Cc1cc2c(cc1C1(c3ccc(C(=O)O)cc3)CC1)C(C)(C)CCC2(C)C`, the Potency entry was “inactive”.

As for `CN(C)CC(=O)NC1CCCc2c1cnn2-c1ccc(F)cc1F` (stereo unspecified), the Potency entry is “inactive”.
